In the supplement of paper PMC12669032:

What was measured:
Experiment in all cases: growth AUC relative to DMSO control (median of replicates) (fraction); higher = more growth (less inhibition), active = hit call of the paper
Details in all cases: 20 µM; 24 h;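 active = AUC reduced over 20% with Padj below 0.05 in at least 2 of 3 replicates; inactive = otherwise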
Coprococcus comes = tested on: Coprococcus comes
How it was run: (§1)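 Hourly OD600 readings over 24 h tracked anaerobic gut bacterial monocultures grown at 37 °C in mGAM from OD600 0.05 with 20 µM compound (1% DMSO). After the minimum OD was set to 0, area under the growth curve was normalised to the plate median of solvent-only wells, or to row and column medians on the industrial chemical plate. Values are medians of three biological replicates grown on separate days.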

Escherichia coli ED1a = tested on: Escherichia coli ED1a
How it was run: as §1

Escherichia coli IAI1 = tested on: Escherichia coli IAI1
How it was run: as §1

Eubacterium rectale = tested on: Eubacterium rectale
How it was run: as §1

[1] = tested on: Fusobacterium nucleatum subsp. animalis
How it was run: as §1

Lactobacillus gasseri = tested on: Lactobacillus gasseri
How it was run: as §1

Lactobacillus paracasei = tested on: Lactobacillus paracasei
How it was run: as §1

Odoribacter splanchnicus = tested on: Odoribacter splanchnicus
How it was run: as §1

[2] = tested on: Parabacteroides distasonis
How it was run: as §1

Parabacteroides merdae = tested on: Parabacteroides merdae
How it was run: as §1

Roseburia intestinalis = tested on: Roseburia intestinalis
How it was run: as §1

Streptococcus salivarius = tested on: Streptococcus salivarius
How it was run: as §1

Measured: growth AUC

COP(=O)(OC)OC=C(Cl)Cl
inactive: Coprococcus comes 1.03 | Escherichia coli ED1a 1.01 | Escherichia coli IAI1 1.02 | Eubacterium rectale 1.04 | [1] 1.09 | Lactobacillus gasseri 0.912 | Lactobacillus paracasei 1.04 | Odoribacter splanchnicus 1.01 | [2] 1.05 | Parabacteroides merdae 1.01 | Roseburia intestinalis 0.985 | Streptococcus salivarius 1.03

COc1cc(OC)nc(NC(=O)NS(=O)(=O)c2ncccc2C(F)(F)F)n1
inactive: Coprococcus comes 1.02 | Escherichia coli ED1a 0.985 | Escherichia coli IAI1 0.998 | Eubacterium rectale 1.09 | [1] 1.04 | Lactobacillus gasseri 1.02 | Lactobacillus paracasei 0.986 | Odoribacter splanchnicus 1.09 | [2] 1.05 | Parabacteroides merdae 1.04 | Roseburia intestinalis 1 | Streptococcus salivarius 1.01

CC(Cl)(Cl)C(=O)O
inactive: Coprococcus comes 0.998 | Escherichia coli ED1a 1.02 | Escherichia coli IAI1 0.98 | Eubacterium rectale 0.996 | [1] 1.02 | Lactobacillus gasseri 1.05 | Lactobacillus paracasei 0.977 | Odoribacter splanchnicus 0.969 | [2] 1.02 | Parabacteroides merdae 0.961 | Roseburia intestinalis 1.01 | Streptococcus salivarius 1.01

COC(=O)NCc1cc(/C(C)=N/OCc2cccc(C)n2)ccc1Cl
inactive: Coprococcus comes 1.03 | Escherichia coli ED1a 1.01 | Escherichia coli IAI1 0.972 | Eubacterium rectale 0.998 | [1] 0.933 | Lactobacillus gasseri 0.911 | Lactobacillus paracasei 0.969 | Odoribacter splanchnicus 1.01 | [2] 0.919 | Parabacteroides merdae 0.955 | Roseburia intestinalis 0.957 | Streptococcus salivarius 1.01

CC(C)(C)c1ccc(CSc2cnn(C(C)(C)C)c(=O)c2Cl)cc1
inactive: Coprococcus comes 0.976 | Escherichia coli ED1a 1 | Escherichia coli IAI1 0.986 | Eubacterium rectale 0.966 | [1] 1.05 | Lactobacillus gasseri 0.945 | Lactobacillus paracasei 1.16 | Odoribacter splanchnicus 1.07 | [2] 0.988 | Parabacteroides merdae 0.962 | Roseburia intestinalis 0.979 | Streptococcus salivarius 0.986

N#Cc1c[nH]cc1-c1cccc2c1OC(F)(F)O2
active: [2] 0.759
inactive: Coprococcus comes 1.05 | Escherichia coli ED1a 0.969 | Escherichia coli IAI1 0.978 | Eubacterium rectale 0.857 | [1] 0.888 | Lactobacillus gasseri 0.866 | Lactobacillus paracasei 0.908 | Odoribacter splanchnicus 0.985 | Parabacteroides merdae 0.88 | Roseburia intestinalis 1.07 | Streptococcus salivarius 0.962

O=S(=O)(Oc1ccc(Cl)cc1)c1ccc(Cl)cc1
active: [2] 0.761
inactive: Coprococcus comes 1.01 | Escherichia coli ED1a 0.971 | Escherichia coli IAI1 1 | Eubacterium rectale 1.08 | [1] 1.09 | Lactobacillus gasseri 0.84 | Lactobacillus paracasei 0.926 | Odoribacter splanchnicus 0.983 | Parabacteroides merdae 0.945 | Roseburia intestinalis 0.948 | Streptococcus salivarius 0.983

O=C1C=CC(=O)C=C1
inactive: Coprococcus comes 1.02 | Escherichia coli ED1a 1.01 | Escherichia coli IAI1 1.01 | Eubacterium rectale 0.986 | [1] 0.983 | Lactobacillus gasseri 1.04 | Lactobacillus paracasei 1 | Odoribacter splanchnicus 0.975 | [2] 1.03 | Parabacteroides merdae 1.01 | Roseburia intestinalis 1.08 | Streptococcus salivarius 0.979

CC(C)(C)C(O)/C(=C/c1ccc(Cl)cc1Cl)n1cncn1 (mixture of isomers)
inactive: Coprococcus comes 0.959 | Escherichia coli ED1a 0.983 | Escherichia coli IAI1 0.979 | Eubacterium rectale 0.992 | [1] 1 | Lactobacillus gasseri 0.836 | Lactobacillus paracasei 0.997 | Odoribacter splanchnicus 0.86 | [2] 0.938 | Parabacteroides merdae 0.907 | Roseburia intestinalis 0.929 | Streptococcus salivarius 0.945

CNc1cnn(-c2cccc(C(F)(F)F)c2)c(=O)c1Cl
inactive: Coprococcus comes 0.978 | Escherichia coli ED1a 0.99 | Escherichia coli IAI1 0.981 | Eubacterium rectale 0.995 | [1] 0.946 | Lactobacillus gasseri 0.975 | Lactobacillus paracasei 0.943 | Odoribacter splanchnicus 0.992 | [2] 1.01 | Parabacteroides merdae 0.989 | Roseburia intestinalis 1.03 | Streptococcus salivarius 0.976

O=C1C2(Cl)C3(Cl)C4(Cl)C(Cl)(Cl)C5(Cl)C3(Cl)C1(Cl)C5(Cl)C24Cl (stereo not drawn)
active: Coprococcus comes 0.0378 | Lactobacillus gasseri 0.135 | Lactobacillus paracasei 0.061 | Odoribacter splanchnicus 0.0248 | [2] 0.0157 | Parabacteroides merdae 0.0229 | Roseburia intestinalis 0.0478 | Streptococcus salivarius 0.0301
inactive: Escherichia coli ED1a 0.98 | Escherichia coli IAI1 0.969 | Eubacterium rectale 0.696 | [1] 0.757

O=C(O)c1nc(Cl)ccc1Cl
inactive: Coprococcus comes 1.03 | Escherichia coli ED1a 0.995 | Escherichia coli IAI1 1.01 | Eubacterium rectale 0.952 | [1] 0.998 | Lactobacillus gasseri 1.09 | Lactobacillus paracasei 1.03 | Odoribacter splanchnicus 1.01 | [2] 1.03 | Parabacteroides merdae 1.03 | Roseburia intestinalis 1.07 | Streptococcus salivarius 1.02

CN(C)C(CSS(=O)(=O)[O-])CSS(=O)(=O)[O-].[Na+].[Na+]
inactive: Coprococcus comes 0.999 | Escherichia coli ED1a 0.983 | Escherichia coli IAI1 0.998 | Eubacterium rectale 1.47 | [1] 1.18 | Lactobacillus gasseri 1 | Lactobacillus paracasei 1.01 | Odoribacter splanchnicus 0.951 | [2] 0.978 | Parabacteroides merdae 0.998 | Roseburia intestinalis 1.24 | Streptococcus salivarius 0.961

Nc1cc(Cl)cc(Cl)c1
inactive: Coprococcus comes 1.01 | Escherichia coli ED1a 1.03 | Escherichia coli IAI1 1.06 | Eubacterium rectale 1.04 | [1] 1.13 | Lactobacillus gasseri 0.944 | Lactobacillus paracasei 1 | Odoribacter splanchnicus 0.893 | [2] 1 | Parabacteroides merdae 1.04 | Roseburia intestinalis 1.07 | Streptococcus salivarius 1.01

CCOCn1c(-c2ccc(Cl)cc2)c(C#N)c(Br)c1C(F)(F)F
inactive: Coprococcus comes 1.02 | Escherichia coli ED1a 0.99 | Escherichia coli IAI1 0.99 | Eubacterium rectale 1.03 | [1] 1.05 | Lactobacillus gasseri 0.904 | Lactobacillus paracasei 0.992 | Odoribacter splanchnicus 0.951 | [2] 0.924 | Parabacteroides merdae 0.834 | Roseburia intestinalis 0.983 | Streptococcus salivarius 0.944

CCOC(=O)N(C)C(=O)CSP(=S)(OCC)OCC
inactive: Coprococcus comes 1.01 | Escherichia coli ED1a 1.01 | Escherichia coli IAI1 0.987 | Eubacterium rectale 0.898 | [1] 1.1 | Lactobacillus gasseri 1.03 | Lactobacillus paracasei 1.03 | Odoribacter splanchnicus 1.03 | [2] 0.999 | Parabacteroides merdae 0.985 | Roseburia intestinalis 1.03 | Streptococcus salivarius 1

Cc1cnc2c(C(=O)O)c(Cl)ccc2c1
inactive: Coprococcus comes 0.983 | Escherichia coli ED1a 0.977 | Escherichia coli IAI1 0.987 | Eubacterium rectale 0.934 | [1] 0.952 | Lactobacillus gasseri 0.952 | Lactobacillus paracasei 1.05 | Odoribacter splanchnicus 0.968 | [2] 0.967 | Parabacteroides merdae 1.01 | Roseburia intestinalis 0.937 | Streptococcus salivarius 0.969

CCOC(=O)Nc1cccc(OC(=O)Nc2ccccc2)c1
inactive: Coprococcus comes 0.933 | Escherichia coli ED1a 1.01 | Escherichia coli IAI1 1.03 | Eubacterium rectale 0.901 | [1] 0.894 | Lactobacillus gasseri 1.24 | Lactobacillus paracasei 0.908 | Odoribacter splanchnicus 0.986 | [2] 0.967 | Parabacteroides merdae 0.949 | Roseburia intestinalis 1.01 | Streptococcus salivarius 1.02

CO/C=C(/C(=O)OC)c1ccccc1Oc1cc(Oc2ccccc2C#N)ncn1
inactive: Coprococcus comes 0.964 | Escherichia coli ED1a 0.991 | Escherichia coli IAI1 0.976 | Eubacterium rectale 0.948 | [1] 0.969 | Lactobacillus gasseri 0.908 | Lactobacillus paracasei 1.06 | Odoribacter splanchnicus 0.959 | [2] 0.9 | Parabacteroides merdae 0.955 | Roseburia intestinalis 0.961 | Streptococcus salivarius 0.991

CC[C@H](C)[C@H]1O[C@]2(C=C[C@@H]1C)C[C@@H]1C[C@@H](C/C=C(\C)[C@@H](O[C@H]3C[C@H](OC)[C@@H](O[C@H]4C[C@H](OC)[C@@H](NC)[C@H](C)O4)[C@H](C)O3)[C@@H](C)/C=C/C=C3\CO[C@@H]4[C@H](O)C(C)=C[C@@H](C(=O)O1)[C@]34O)O2.O=C(O)c1ccccc1
active: Coprococcus comes 0.156 | Lactobacillus gasseri 0.714 | [2] 0.0402 | Parabacteroides merdae 0.345 | Roseburia intestinalis 0.0307 | Streptococcus salivarius 0.798
inactive: Escherichia coli ED1a 0.974 | Escherichia coli IAI1 0.95 | Eubacterium rectale 0.865 | [1] 0.758 | Lactobacillus paracasei 0.597 | Odoribacter splanchnicus 1.06

CC(C)C(C(=O)OC(C#N)c1cccc(Oc2ccccc2)c1)c1ccc(Cl)cc1 (stereo not drawn)
inactive: Coprococcus comes 1 | Escherichia coli ED1a 1.01 | Escherichia coli IAI1 0.963 | Eubacterium rectale 0.901 | [1] 1.02 | Lactobacillus gasseri 0.9 | Lactobacillus paracasei 1.11 | Odoribacter splanchnicus 0.893 | [2] 1.01 | Parabacteroides merdae 0.974 | Roseburia intestinalis 0.929 | Streptococcus salivarius 0.988

CC(Oc1ccc(Oc2ncc(C(F)(F)F)cc2Cl)cc1)C(=O)O (stereo not drawn)
inactive: Coprococcus comes 0.99 | Escherichia coli ED1a 1.02 | Escherichia coli IAI1 0.987 | Eubacterium rectale 0.977 | [1] 1.01 | Lactobacillus gasseri 0.922 | Lactobacillus paracasei 0.876 | Odoribacter splanchnicus 1.04 | [2] 0.978 | Parabacteroides merdae 0.976 | Roseburia intestinalis 1.03 | Streptococcus salivarius 0.981

CCC(C)c1ccccc1OC(=O)NC (stereo not drawn)
inactive: Coprococcus comes 1.01 | Escherichia coli ED1a 0.968 | Escherichia coli IAI1 0.974 | Eubacterium rectale 0.964 | [1] 0.998 | Lactobacillus gasseri 1.07 | Lactobacillus paracasei 0.918 | Odoribacter splanchnicus 1.08 | [2] 1.03 | Parabacteroides merdae 0.986 | Roseburia intestinalis 0.963 | Streptococcus salivarius 1.04

CCCCN(CC)C(=O)SCCC
inactive: Coprococcus comes 1.03 | Escherichia coli ED1a 1.01 | Escherichia coli IAI1 1.01 | Eubacterium rectale 0.982 | [1] 1.07 | Lactobacillus gasseri 0.972 | Lactobacillus paracasei 1.02 | Odoribacter splanchnicus 0.981 | [2] 1.01 | Parabacteroides merdae 1.02 | Roseburia intestinalis 1.03 | Streptococcus salivarius 0.996
